A selection: hits, their analogues and other compounds. The true share with any hit is near 2.6%.
Giardia kill = Giardia lamblia killing; Giardia lamblia trophozoite viability; activity change, % at 7.66 µM, hits read low; 0.15% of 340,000 active; in the data active means activity change below about -80%; inconclusive means between about -30% and that limit;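 further: parasites exposed to compound for two days anaerobically before the ATP read; on the % scale 0 is the no-effect control and ±100 the full control effect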
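ATP-content bioluminescence gauges trophozoite survival. Cells (100/well) receive compound and incubate anaerobically for 48 hrs at 37 deg C; detection reagent follows for 15-30 min at room temperature.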
ATXN2 expr inh = reduces ATXN2 reporter expression in HEK-293 cells; HEK-293 ATXN2-luciferase reporter, luminescence, 24 h; Potency, µM (highest dose often 57 µM), for the others: at the highest dose activity change, negative = inhibition, most hits filed as inhibitors; 0.72% of 360,000 active; further: potency means the concentration at half of the fitted maximal effect; on the % scale 0 is the no-effect control and ±100 the full control effect; nearly all actives have a fitted effect of over 55% in size
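qHTS (up to 57 uM final) was run with 24 h compound exposure of reporter cells at 37 °C. Each well was multiplexed: SteadyGlo luminescence measured ATXN2-luciferase expression after a fluorogenic Gly-Phe-AFC viability readout (25 uM final).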
uPA generation = cell surface uPA generation inhibition. cell surface uPA generation assay, qHTS. Potency, µM (top dose mostly 38.3 µM), without a hit: top-dose activity change, negative = inhibition, usual class: inhibitors. 0.31% of 330,000 active. AID 540303; active means well fitted inhibition curve with a large enough effect; inconclusive means small, poorly fitted or top-dose-only effect; inactive means no such curve, though single readings can be large or run the other way; tested in mouse RAW 264.7 cells; further: potency means the concentration at half of the fitted maximal effect; on the % scale 0 is the no-effect control and ±100 the full control effect; nearly all actives have a fitted effect of over 55% in size
HepG2 viability = HepG2 cytotoxicity, counter-screen for TGF-b inhibitors. Potency, µM (highest dose often 46.1 µM), for the others: at the highest dose activity change, negative = cytotoxicity, usual class: cytotoxic. HepG2 CAGA-GFP viability, ATP luminescence, 18 h. AID 588856. 0.76% of 410,000 active; further: potency means the concentration at half of the fitted maximal effect
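CellTiter-Glo luminescence gave cytotoxicity after 18 hours at 37 degrees C. The cells were HepG2 CAGA-GFP in 1% FBS DMEM, stimulated with 500 pg/mL TGF-beta after compound addition. %Activity was normalised to no-cell wells (complete cell-killing) and DMSO (no toxicity), and curves were fitted and classified.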
TGFb SMAD3 inh = blocks TGF-b signaling; AID 588855; Potency, µM (top dose mostly 46.1 µM), for the others: at the highest dose activity, negative = inhibition, most hits filed as inhibitors; HepG2 CAGA-GFP TGF-b/SMAD3 reporter, GFP fluorescence, 18 h; TGF-beta stimulated, 500 pg/mL final; 1.2% of 410,000 active; further: potency means the concentration at half of the fitted maximal effect; on the % scale 0 is the no-effect control and ±100 the full control effect; nearly all actives have a fitted effect of over 65% in size
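GFP signal (ex488/em500-530) from TGF-beta-stimulated HEPG2 CAGA-GFP cells, 500 pg/mL final, 18 h at 37 degrees C in DMEM plus 1% FBS, normalized to unstimulated and DMSO-stimulated controls.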
ATXN viability = reduces viability in counter-screen for ATXN expression inhibitors | Potency, µM (doses to about 56.7 µM), usual class: cytotoxic | 0.49% of 400,000 active | S2 cells (HEK-293 line with an ATXN2-luciferase reporter) viability, CellTiter-Fluor protease fluorescence, 24 h; further: potency means the concentration at half of the fitted maximal effect; nearly all actives have a fitted effect of over 40% in size
* = called active by the depositor; i = inactive; ? = inconclusive; nt = no result given; [ ] = another dose, or the depositor's remark. Unless noted, the call rests on the fitted dose curve; in most records, active means well fitted curve in the direction sought with a large enough effect; inconclusive means small, poorly fitted or top-dose-only effect, or another doubt; inactive means no such curve, though single readings can be large; an effect the other way counts as inactive or inconclusive.

SMILES	Giardia kill	ATXN2 expr inh	uPA generation	HepG2 viability	TGFb SMAD3 inh	ATXN viability
O[C@@H]1CN(CC2CCCCC2)[C@@H](c2ccc(Cl)cc2)C[C@H]1n1cc(C2CC2)nn1	nt	?	nt	-28.5%	2.7%	20µM*
O=C1Cc2c(-c3ccccc3)cc(-c3cccc(Cl)c3)nc2-c2ccccc2N1	65.1	?	5.9%	0.891µM*	-7.7%	?
O=C(NCCc1ccccc1)[C@@H]1CC=C[C@@H]2CCN(C3CC3)C(=O)[C@@H]21	nt	nt	nt	13.3%	-0.5%	nt
COC(=O)c1ccc(C(=O)NC2CCSc3ccccc32)cc1 (stereo not drawn)	-7.7	-0.2%	3.0%	-39.6%	-2.1%	i
COc1ccc(Nc2cc(C(=O)NCCCN3CCOCC3)c3ccccc3n2)cc1	-2.3	0.0%	-0.1%	-0.8%	11.6%	i
COC(=O)C=CC(=O)OC	nt	11.9%	nt	nt	nt	nt
COCCNC(=O)c1cc(-c2ccccc2OC)on1	-11.8	32.2%	7.08µM*	-16.1%	-6.3%	i
CCCNC(=O)CCc1cc(C(C)(C)C)c(O)c(C(C)(C)C)c1	2.5	nt	11.2µM*	0.4%	-2.0%	i
COc1ccc(-c2cn3ccccc3n2)cc1	?	nt	2µM*	-99.0%	-10.5%	i
COc1ccc(O)c(C(=O)N2CCC3(CC2)c2ccccc2[C@@H](NC(=O)c2ccccn2)[C@@H]3OC)c1	nt	nt	nt	nt	nt	i
O=C(C1CCCN(S(=O)(=O)c2cccc3nsnc23)C1)N1CCN(c2ccccc2F)CC1 (stereo not drawn)	nt	-9.3%	nt	-17.1%	?	i
O=C(NC[C@@H]1CCCN2CCCC[C@H]12)c1cnn(-c2nccc(-c3ccco3)n2)c1C1CC1	nt	nt	nt	nt	nt	i
Cc1ccc2c(c1C)NC(=O)C21N2CCCC2C(C(=O)c2ccc3ccccc3c2)C12C(=O)Nc1ccccc12 (stereo not drawn)	-1.4	nt	?	-39.4%	15.8µM*	i
Cc1cccc(NC(=O)c2onc3c2CCCC3)c1C	-7.7	51.2%	-6.9%	-3.3%	-2.5%	i
Cc1ccc(S(=O)(=O)N2CCCc3cc(NS(=O)(=O)c4ccc(F)cc4)ccc32)cc1	nt	?	nt	-33.7%	?	nt
COCC(=O)Nc1cc(C(=O)NC2Cc3ccccc3C2)cc2nc(-c3cccnc3)n(C)c12	nt	nt	nt	nt	nt	i
COc1cc(/C=C(/C#N)C(=O)NCCc2c[nH]c3ccccc23)ccc1OCc1ccccc1F	7.1	7.08µM*	nt	-20.7%	0.8%	10µM*
CC(C)c1ccc(CN2CCN(C(=O)CCl)CC2)cc1	5.6	nt	3.55µM*	-94.9%	?	nt
COc1ccc(CNCC(O)(c2ccc(Cl)cc2)c2ccc(Cl)cc2)cc1	9.1	?	-8.4%	10µM*	0.0%	?
CCn1c(-c2ccccc2F)nc2cc(NC(C)=O)cc(C(=O)NC(c3ccccn3)C(F)(F)F)c21 (stereo not drawn)	nt	nt	nt	nt	nt	i
O=C(c1cc(-c2ccccc2)nc2ccccc12)N1CCCC1	25.4	-3.0%	-3.9%	-8.9%	-0.6%	i
O=C(NCC1Cc2cccc(-c3cncnc3)c2O1)C1CC1 (stereo not drawn)	nt	nt	nt	nt	nt	i
C[C@H](O)[C@@H]1CN2CCc3c([nH]c4ccc(-c5ccc6c(c5)OCO6)cc34)[C@@H]2C[C@@H]1N(C)C(=O)Nc1ccc(F)cc1	nt	?	nt	12.6µM*	?	31.6µM*
C=CCC[C@H](Cc1ccc(F)cc1)C(=O)OC[C@@H](NC(=O)[C@@H](CC=C)CC(=O)N(CCO)Cc1ccccc1)C(C)(C)C	3.7	?	?	-6.2%	?	20µM*
Cc1onc(-c2ccc3c(c2)OCO3)c1-c1ccc2[nH]ccc2c1	4.4	-22.7%	?	-13.4%	12.6µM*	?

Assay outcomes deposited in PubChem BioAssay by National Center for Advancing Translational Sciences (NCATS).
